Screening data (PubChem BioAssay)
Luciferase inh: Firefly luciferase inhibition profiling of diverse chemical library using quantitative high-throughput screening | Potency, µM (series often up to 115 µM), usual class: inhibitors | AID 1347043, 2019 | Luciferin 4-monooxygenase (Photinus pyralis), P08659 | hit rate 2.5% among 76,000 | purified P. pyralis luciferase, luminescence, biochemical; note: nearly all actives have a fitted effect of over 65% in size
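Luminescence read by CCD imaging after purified firefly luciferase (10nM final) was added to substrate buffer holding 10uM D-luciferin and 10uM ATP, pH 7.5, pre-dosed with compound.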
HEK293 tox: Cytotoxic Profiling in HEK 293 Cell Line of Diverse Libraries Using Quantitative High-Throughput Screening; Potency, µM (doses to about 115 µM), inactives show at the top dose activity change, negative = cytotoxicity, most hits filed as inhibitors; AID 1345083, 2018; hit rate 6.6% among 94,000; HEK 293 viability, ATP luminescence (CellTiter-Glo), 48-72 h; note: nearly all actives have a fitted effect of over 60% in size
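Cytotoxicity was scored by loss of ATP-coupled luminescence (CellTiter-Glo) in HEK 293 cells. Compound treatment ran 48 or 72 hr at 37 degree Celsius, 5% CO2, 95% humidity.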
hNpr1 antagonist: Natriuretic polypeptide receptor (hNpr1) antagonism - Primary qHTS | Potency, µM (highest dose often 46.3 µM), for inactives: at the highest dose activity change, negative = inhibition, hits mostly inhibitors | AID 1347048, 2019 | HEK293 hNpr1 GloSensor cGMP, ANP-stimulated luminescence | hit rate 1.6% among 76,000; calls by dose curve; note: nearly all actives have a fitted effect of over 60% in size
Target sequence (P16066 whole entry, looked up): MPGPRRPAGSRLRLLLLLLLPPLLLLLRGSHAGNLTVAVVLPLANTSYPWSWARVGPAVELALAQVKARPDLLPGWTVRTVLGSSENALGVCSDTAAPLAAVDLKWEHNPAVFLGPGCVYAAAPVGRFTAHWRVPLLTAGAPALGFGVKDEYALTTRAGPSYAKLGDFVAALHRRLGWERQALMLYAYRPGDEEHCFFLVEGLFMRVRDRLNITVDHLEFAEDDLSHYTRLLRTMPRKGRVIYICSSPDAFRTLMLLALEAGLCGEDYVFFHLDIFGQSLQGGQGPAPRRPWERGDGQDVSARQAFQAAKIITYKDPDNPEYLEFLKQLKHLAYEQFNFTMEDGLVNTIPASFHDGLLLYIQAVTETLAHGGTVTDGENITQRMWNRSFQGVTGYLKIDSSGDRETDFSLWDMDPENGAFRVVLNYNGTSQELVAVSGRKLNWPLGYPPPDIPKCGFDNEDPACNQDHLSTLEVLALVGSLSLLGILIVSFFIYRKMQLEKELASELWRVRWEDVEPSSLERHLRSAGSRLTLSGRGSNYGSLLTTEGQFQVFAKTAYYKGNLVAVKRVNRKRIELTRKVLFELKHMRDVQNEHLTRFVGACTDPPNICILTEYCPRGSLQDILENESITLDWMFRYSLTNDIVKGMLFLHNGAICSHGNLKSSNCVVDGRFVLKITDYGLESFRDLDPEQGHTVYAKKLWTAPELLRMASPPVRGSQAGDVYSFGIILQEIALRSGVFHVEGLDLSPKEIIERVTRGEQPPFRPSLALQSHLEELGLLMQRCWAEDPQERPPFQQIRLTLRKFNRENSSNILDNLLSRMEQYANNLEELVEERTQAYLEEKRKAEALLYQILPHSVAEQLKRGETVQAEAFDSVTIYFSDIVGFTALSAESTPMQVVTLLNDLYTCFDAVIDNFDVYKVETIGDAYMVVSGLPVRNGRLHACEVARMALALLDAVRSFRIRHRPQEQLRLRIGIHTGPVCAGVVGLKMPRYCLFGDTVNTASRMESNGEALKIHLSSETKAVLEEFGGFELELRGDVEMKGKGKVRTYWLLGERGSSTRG
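HEK293 cells stably expressing human Npr1 and cGMP GloSensor pGS-40F, loaded 2 h with 2% GloSensor reagent, given compound 30 min at room temperature. Luminescence read before and 20 min after 0.1 nM hNppA.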
3T3 cytotox: Cytotoxic Profiling in NIH 3T3 Cell Line of Diverse Libraries Using Quantitative High-Throughput Screening | AID 1345082, 2018 | NIH 3T3 viability, CellTiter-Glo ATP luminescence, 48-72 h | hit rate 4.3% among 94,000 | Potency, µM (titrated, usually from 96.7 µM), for inactives: at the highest dose activity change, negative = cytotoxicity, actives largely listed as inhibitors; note: nearly all actives have a fitted effect of over 55% in size
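Cytotoxicity is measured as loss of cellular ATP: NIH 3T3 cells (400/well) are exposed to compound for 48 or 72 hr at 37 °C, then CellTiter-Glo luminescence is imaged after 10 min at room temperature.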
GPT2 inh: Primary qHTS assay for inhibitors of Glutamate pyruvate transaminase 2 (GPT2). Recombinant GPT2, coupled pyruvate oxidase/HRP Amplex Red fluorescence. hit rate 0.25% among 100,000. Potency, µM (titrated, usually from 57.7 µM), for the others: at the top dose activity change, negative = inhibition, most hits filed as inhibitors. Alanine aminotransferase 2 (Homo sapiens), Q8TD30. AID 1671188, 2021; note: nearly all actives have a fitted effect of over 60% in size
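Fluorescence of coupled pyruvate oxidase/HRP/Amplex Red system (50uM Amplex, 30 min, dark) reports pyruvate formed by GPT2. Enzyme reaction: 10ng/uL GPT2, 2mM L-alanine, 250uM a-KG, 30 min room temperature, pH 7.5; 50uM AOA control.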
* = called active by the depositor; i = inactive; ? = inconclusive; . = not tested or not shown; [ ] = another dose, or the depositor's remark. Most compounds without a hit are left out; they make up all but 10% or so of the library. Unless noted, calls come from the whole dose curve; as a rule, active = well fitted curve in the direction sought with a large enough effect; inconclusive = small, poorly fitted or top-dose-only effect, or another doubt; inactive = no such curve, though single readings can be large; an effect the other way counts as inactive or inconclusive. % is set by controls: 0 for no effect and ±100 for the full control effect; potency is the fitted concentration of half-maximal effect.

SMILES | Luciferase inh | HEK293 tox | hNpr1 antagonist | 3T3 cytotox | GPT2 inh
CC(C)C[C@@H]1N[C@H](C(=O)NC2CCC2)Cc2cn(Cc3ccccn3)c3cccc1c23 | i | 28.2µM* | -24.4%[70.6 µM] | 35.5µM* | -6.0%[88.5 µM]
CCC(C)n1c(C(C)CC(=O)Cc2ccccc2)nc2cccnc21 (stereo not drawn) | . | ? | . | -28.6% | 4.1%
COc1ccc(-c2nn(-c3ccccc3)cc2CN2CCCC(C)(O)C2)c(F)c1 (stereo not drawn) | i | 89.1µM* | -0.4% | ? | i[11.5 µM]
Cc1ccc(-c2ccc3nnc(CNC(=O)COc4ccccc4)n3n2)cc1C | i | ? | 3.1% | -27.0% | i
Cc1cc(C)c(CNC(=O)c2nc(-c3cccnc3)cc3c2ccn3C(C)C)c(=O)[nH]1 | i | 100µM* | -4.1%[70.6 µM] | ? | i
O=C(NCc1ccccc1)c1cnc2n1CCN(Cc1ccc(F)cc1)CC2 | i | 28.2µM* | -11.4%[70.6 µM] | ? | i
CC1CCCN(C(=O)c2cc(-c3ccc(C(F)(F)F)cc3)nc3c2cnn3C)C1 (stereo not drawn) | . | 44.7µM* | . | ? | .
COc1ccc(NC(=O)c2ccc3oc(-c4cccnc4OC)nc3c2)cc1 | . | ? | . | -22.1%[138 µM] | i
O=C(c1ccccc1F)N1CCC2(CC1)C(=NC1CCCC1)NC(=O)N2c1cccnc1 | . | i | . | 35.5µM* | i
O=C1NCCCCCCN(C(=O)Nc2ccccc2F)[C@H]2CCC[C@@H]12 | i | -4.5% | -6.6% | -4.4% | i
COc1ncccc1CN1CC[C@@H]2OCC(=O)N(Cc3ccccc3)[C@H]2CC1 | i | 112µM* | -29.7%[70.6 µM] | 100µM* | -7.2%[88.5 µM]
COc1cccc(-c2ccc(C(=O)NCCNC(=O)c3ccc(Cl)cc3)cc2)c1 | . | -8.7% | . | i | .
COc1ccccc1NC(=O)Nc1cccc(-c2ccc(N3CCCCC3)nn2)c1 | 0.708µM* | ? | ? | ? | -5.8%
C1CCC(c2nc(CCOCC3CCCC3)no2)NC1 (stereo not drawn) | i | -38.3% | -16.5% | -19.8% | 0.6%
Cn1nccc1-c1cc2c(ccn2C)c(C(=O)NCc2cccnc2)n1 | i | -26.9%[172 µM] | 2.6%[70.6 µM] | 28.2µM* | ?
CC(=O)N1CCN(c2ccnc(-c3nnc(C)n3-c3ccccc3)c2)CC1 | i | 1.8%[172 µM] | -0.5%[70.6 µM] | 89.1µM* | -3.8%[88.5 µM]
O=C(c1nnc(COc2cc(F)cc(F)c2)n1-c1ccccc1)N1CCC[C@@H]1c1cccc(F)c1 | i | ? | -1.7% | 39.8µM* | 2.2%
CC(=O)Nc1ccc(-c2ccc(=O)n3c2[C@@H]2C[C@@H](CN(C(=O)Nc4cccc(C#N)c4)C2)C3)cc1 | i | 31.6µM* | 4.4% | 2.6% | 1.0%
COc1ccccc1-c1cn2c(n1)CO[C@@H](CNCc1cccnc1)C2 | i | ? | 0.7%[70.6 µM] | -28.8%[138 µM] | ?
COc1ccccc1-c1cnc(Nc2cncnc2)c2c1CCO2 | i | ? | 0.8%[70.6 µM] | ? | ?
Cc1ccccc1NCc1nc2c(n1Cc1ccccc1)C(=O)N(CCOc1ccccc1)CCN2 | i | ? | -19.0% | 31.6µM* | -14.0%
COCCN1CC2CN(C(=O)CCCc3ccccc3)CC(C1)O2 | i | -3.4% | 0.7% | -6.5% | i
Cc1ccccc1-c1nc(Cn2ccnc2C(C)C)c(C)o1 | i | 28.2µM* | ? | ? | 0.6%
COc1ccc2[nH]c(C[C@@H]3C[C@@H](C(C)C)[C@H](CNCc4cccnc4)C=C3C)nc2n1 | i | 63.1µM* | -16.3%[70.6 µM] | 89.1µM* | 0.5%[88.5 µM]
Cc1ccc(CNC(=O)N2CC(Oc3cccc(-c4nc(C)no4)c3)C2)cc1 | i | 44.7µM* | -12.6% | ? | i
SMILES | Luciferase inh | HEK293 tox | hNpr1 antagonist | 3T3 cytotox | GPT2 inh
Cc1nnc2ccc(N3CCN(C(=O)C(C)(C)C)CC3)nn12 | . | -25.4%[172 µM] | . | -20.8%[138 µM] | .
CCc1nc2c(c(-c3ccc(Cl)cc3)n1)CN([S+](C)(=O)[O-])CC2 | i | i | 4.1%[70.6 µM] | 44.7µM* | i
CCn1ccc2sc(C)c(C(=O)NCc3ccc(F)cc3Cl)c2c1=O | i | -25.3% | -1.7% | 0.5% | i
COc1ccc(CC2CCOC3(CCNCC3)C2)cc1 (stereo not drawn) | i | ? | 1.2% | ? | 2.8%
COc1ccc(Cn2cc(-c3ccc(F)c(C(N)=O)c3)cn2)cc1 | i | ? | -0.7% | ? | -9.7%
COc1ccc2nc([C@H]3CCN(Cc4cccc(OC(F)(F)F)c4)C3)[nH]c2c1 | ? | 100µM* | ? | 89.1µM* | -13.8%[88.5 µM]
Cn1ncc2c(C(=O)Nc3cncnc3)cc(-c3ccc(Cl)cc3Cl)nc21 | . | -9.6% | . | -23.2% | ?
COC(=O)[C@@H](C)NC(=O)[C@@H]1CN(C(=O)c2cccc(F)c2)CCN1C(C)=O | i | i | -1.2%[70.6 µM] | -7.0%[174 µM] | i
COc1ccccc1-c1nccc2c(=O)cc(-c3ccccn3)oc12 | i | ? | 1.8%[70.6 µM] | ? | ?
O=C(Cc1ccsc1)N1CCC(n2cc(-c3nc(-c4ccccc4)no3)nn2)C1 (stereo not drawn) | 56.2µM* | ? | -28.2% | -27.4% | i
CC(C)(C)c1ccc(CN2CC3(COCC2=O)CN(c2ccccc2)C3)cc1 | i | ? | -1.5%[70.6 µM] | 79.4µM* | -3.4%[88.5 µM]
CCN1c2cc(C(=O)Nc3cccc(C(F)(F)F)c3)ccc2C(=O)N2CCCCCC21 (stereo not drawn) | i | 12.6µM* | -15.2% | ? | i
Cn1cc(CN[C@H]2C[C@H]3C(=O)NC[C@@H](CCC(=O)NCc4ccc(F)cc4)N3C2)c2ccccc21 | i | -16.1% | 9.4% | -6.5% | i
COCCN1C(=O)c2ccccc2C(C(=O)N2CCC(C)CC2)C12CCCC2 (stereo not drawn) | i | -29.5% | -3.8% | -17.7% | -3.8%
O=C(c1nc2c(o1)CCN(Cc1cccc(Cl)c1)CC2)N1CCOCC1 | i | ? | ? | ? | 4.4%[88.5 µM]
O=C(c1cnccn1)N1CCC(Oc2ccccc2-c2nc(-c3ccccc3)no2)C1 (stereo not drawn) | ? | ? | 1.6% | ? | 4.5%
